Several values for one entry are separate records, joined by “and”; a condition that tells them apart may be missing. Equal entries are not always repeated. Where a structure was tested more than once in an assay, its records may differ in their call. Activity calls are given as the source filed them. Unless noted, no rule for the calls is given here.
Experiments:
[1] = system: Wnt5a (protein binding on small-molecule microarray); assay: small molecules binding Wnt5a protein – biophysical, small-molecule microarray, 635/667 nm fluorescence, primary screen (AID 1142); details: 635 nm fluorescence, higher = more signal;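 also: fluorescence read at 667 nm with signal to noise per printed feature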
[2] = ATP-based viability of Huh7 replicon cells – cell-based, CellTiter-Glo luminescence, basal, 48 h, cytotoxicity control for HCV replication inhibitor project, primary screen (AID 1143); details: higher = more signal, called active from +8 up or from −8 down;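 also: Huh7 hepatoma cells carrying a hepatitis C replication reporter with no stimulus; test concentration not given here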
[3] = Pseudomonas biofilm growth suppression – PAO1 strain, BacTiter-Glo luminescence, LB-PBS, primary screen (AID 1144); details: P. aeruginosa PAO1 biofilm, 12 h, higher = more signal
[4] = basal CRE-LacZ reporter activity in PC12 – cell-based, unstimulated, primary screen (AID 1145); details: no forskolin, luminescence, 4.5 h, higher = more signal, called active from +8 up or from −8 down
[5] = forskolin-driven CRE-LacZ activity in PC12 – cell-based, CRE-LacZ reporter, forskolin-stimulated, primary screen (AID 1146); details: luminescence, 4.5 h, higher = more signal, called active from +8 up or from −8 down;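 also: PC12 cells with 6xCRE LacZ reporter stimulated by forskolin 10 µM; beta-galactosidase reporter signal reflecting CREB driven transcription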
[6] = target: Streptavidin (Streptomyces avidinii) (UniProt P22629); assay: compounds binding control protein streptavidin – biophysical, small-molecule microarray, 635/667 nm fluorescence, artefact control for SMM compound annotation, primary screen (AID 1147); details: higher = more signal;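 also: signal reflects streptavidin binding to arrayed compounds as a control protein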
[7] = probe aInhba binding on compound microarray – biochemical, small-molecule microarray, 635/667 nm fluorescence, primary screen (AID 1148); details: higher = more signal;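 also: score merges 667nm spot fluorescence with signal-to-noise for antibody binding to printed compounds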
Torsin-1A (Homo sapiens) [8] = target: Torsin-1A (Homo sapiens) (UniProt O14656); assay: TOR1A wild-type binding on microarray – cell lysate, small-molecule microarray, lysate, 635/667 nm, primary screen (AID 1149); details: COS7 hTOR1A-WT lysate, 635 nm fluorescence, higher = more signal
Torsin-1A (Homo sapiens) [9] = target: Torsin-1A (Homo sapiens) (UniProt O14656); assay: torsin A mutant lysate binding on microarrays – cell lysate, small-molecule microarray, COS7 lysate, 635/667 nm fluorescence, primary screen (AID 1150); details: COS7 hTOR1A mutant lysate, 635 nm fluorescence, higher = more signal;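 also: score pools 667 nm emission and signal to noise measuring lysate protein binding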
[10] = system: Sonic hedgehog protein (Shh); assay: Sonic hedgehog microarray binding compounds – biochemical, small-molecule microarray, 635/667 nm fluorescence, primary screen (AID 1151); details: 635 nm fluorescence, higher = more signal;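 also: Shh protein binding to compounds spotted on small-molecule microarray slides; score combines spot fluorescence intensity with signal-to-noise across triplicate slides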
[11] = optical density shifts of acrAB sulA E. coli – strain DRC41, OD650, 48 h, E. coli filamentation inducer project, primary screen (AID 1152); details: higher = more signal, called active from +8 up or from −8 down;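 also: E. coli MC1000 strain DRC41 lacking acrAB efflux pump and sulA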
[12] = probe aLefty1 binding on compound microarray – biochemical, small-molecule microarray, 635/667 nm fluorescence, primary screen (AID 1153); details: higher = more signal;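 also: score merges spot fluorescence with signal-to-noise ratio from the scanned slide images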
[13] = plasmodial surface anion channel blockers, osmotic lysis – cell-based, P. falciparum Indochina, OD700, 1 h, primary screen (AID 1154); details: P. falciparum Indochina infected RBC osmotic lysis, higher = more signal, called active from +8 up or from −8 down
[14] = plasmodial surface anion channel blockers, osmotic lysis – cell-based, P. falciparum Indochina, OD700, 2 h, primary screen (AID 1155);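 also: lysis reports solute entry through the parasite surface anion channel PSAC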; details: P. falciparum Indochina infected erythrocytes, higher = more signal, called active from +8 up or from −8 down
[15] = changes in parasitized red cell lysis, either direction – P. falciparum Indochina, OD700, 3 h, PSAC antagonist project, primary screen (AID 1156); details: P. falciparum-infected erythrocytes, osmotic lysis, higher = more signal, called active from +8 up or from −8 down
[16] = plasmodial surface anion channel blockers, osmotic lysis – cell-based, P. falciparum Indochina, OD700, 18 h, primary screen (AID 1157); details: P. falciparum Indochina infected erythrocytes, osmotic lysis OD700, 18 h; higher = more signal, called active from +8 up or from −8 down
[17] = S6 kinase pathway phospho-S6 level changes – cell-based, A549, cytoblot, luminescence, serum-stimulated, primary screen (AID 1158); details: 5 h, higher = more signal;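 also: serum-stimulated A549 lung adenocarcinoma cells; signal is phosphorylated S6 detected by cytoblot immunostaining with HRP secondary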
[18] = target: NADPH oxidase 2 (Homo sapiens) (UniProt P04839); assay: compounds shifting NOX2 Amplex Red fluorescence – cell-based, HEK293-NOX2, PMA-stimulated, NOX inhibitor project, primary screen (AID 1159); details: 45 min, higher = more signal, called active from +8 up or from −8 down; also: test concentration not given here
[19] = target: NADPH oxidase 4 (Homo sapiens) (UniProt Q9NPH5); assay: compounds shifting NOX4 Amplex Red fluorescence – cell-based, HEK293-NOX4, tetracycline-induced, NOX inhibitor project, primary screen (AID 1160); details: HEK293-NOX4, Amplex Red H2O2 fluorescence, 45 min; higher = more signal, called active from +8 up or from −8 down
[20] = target: NADPH oxidase 5 (Homo sapiens) (UniProt Q96PH1); assay: compounds shifting NOX5 Amplex Red fluorescence – cell-based, HEK293-NOX5, NOX inhibitor project, primary screen (AID 1161); details: HEK293-NOX5, ionomycin, 45 min, higher = more signal
Sequence of NADPH oxidase 5 (Homo sapiens) (Q96PH1 whole entry, looked up): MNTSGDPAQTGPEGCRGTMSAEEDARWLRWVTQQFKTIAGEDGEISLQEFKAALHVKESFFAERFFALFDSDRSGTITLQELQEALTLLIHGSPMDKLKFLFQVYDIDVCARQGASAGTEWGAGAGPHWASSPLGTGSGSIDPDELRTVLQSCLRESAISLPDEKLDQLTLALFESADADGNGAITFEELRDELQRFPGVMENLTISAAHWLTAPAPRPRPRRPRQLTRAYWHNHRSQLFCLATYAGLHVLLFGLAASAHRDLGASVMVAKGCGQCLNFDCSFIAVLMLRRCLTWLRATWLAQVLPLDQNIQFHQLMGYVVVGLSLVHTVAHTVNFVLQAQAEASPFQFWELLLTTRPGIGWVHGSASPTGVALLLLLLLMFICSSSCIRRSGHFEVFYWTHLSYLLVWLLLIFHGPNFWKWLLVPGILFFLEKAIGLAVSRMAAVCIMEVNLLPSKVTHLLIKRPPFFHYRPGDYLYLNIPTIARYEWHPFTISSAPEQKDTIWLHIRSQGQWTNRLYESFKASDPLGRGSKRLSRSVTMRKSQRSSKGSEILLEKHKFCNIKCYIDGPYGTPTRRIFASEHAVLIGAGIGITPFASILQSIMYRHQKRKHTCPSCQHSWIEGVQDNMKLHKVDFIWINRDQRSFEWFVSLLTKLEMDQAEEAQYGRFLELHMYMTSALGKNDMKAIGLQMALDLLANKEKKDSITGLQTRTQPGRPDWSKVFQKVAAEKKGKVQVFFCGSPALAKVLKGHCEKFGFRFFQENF

Sequence of Streptavidin (Streptomyces avidinii) (P22629 whole entry, looked up): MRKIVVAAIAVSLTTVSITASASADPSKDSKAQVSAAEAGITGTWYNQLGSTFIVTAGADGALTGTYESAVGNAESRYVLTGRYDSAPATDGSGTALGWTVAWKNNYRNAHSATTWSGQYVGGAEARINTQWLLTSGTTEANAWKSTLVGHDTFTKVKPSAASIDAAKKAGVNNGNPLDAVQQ
Sequence of NADPH oxidase 4 (Homo sapiens) (Q9NPH5 whole entry, looked up): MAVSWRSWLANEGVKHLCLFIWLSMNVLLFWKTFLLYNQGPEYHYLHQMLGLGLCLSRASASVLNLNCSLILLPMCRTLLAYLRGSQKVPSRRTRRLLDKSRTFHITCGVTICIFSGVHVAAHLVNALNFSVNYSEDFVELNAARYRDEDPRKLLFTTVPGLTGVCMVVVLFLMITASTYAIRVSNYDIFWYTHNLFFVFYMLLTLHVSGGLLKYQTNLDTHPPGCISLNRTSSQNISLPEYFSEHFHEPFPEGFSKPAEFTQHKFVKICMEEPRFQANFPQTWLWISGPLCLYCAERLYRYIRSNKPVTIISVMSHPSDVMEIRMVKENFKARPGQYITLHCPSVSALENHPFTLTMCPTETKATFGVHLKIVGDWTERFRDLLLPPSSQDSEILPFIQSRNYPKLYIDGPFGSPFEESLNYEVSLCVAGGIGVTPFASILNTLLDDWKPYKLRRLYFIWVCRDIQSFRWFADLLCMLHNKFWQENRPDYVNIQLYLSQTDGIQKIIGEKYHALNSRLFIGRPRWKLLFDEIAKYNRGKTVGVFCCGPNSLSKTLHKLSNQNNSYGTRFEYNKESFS
Sequence of NADPH oxidase 2 (Homo sapiens) (P04839 whole entry, looked up): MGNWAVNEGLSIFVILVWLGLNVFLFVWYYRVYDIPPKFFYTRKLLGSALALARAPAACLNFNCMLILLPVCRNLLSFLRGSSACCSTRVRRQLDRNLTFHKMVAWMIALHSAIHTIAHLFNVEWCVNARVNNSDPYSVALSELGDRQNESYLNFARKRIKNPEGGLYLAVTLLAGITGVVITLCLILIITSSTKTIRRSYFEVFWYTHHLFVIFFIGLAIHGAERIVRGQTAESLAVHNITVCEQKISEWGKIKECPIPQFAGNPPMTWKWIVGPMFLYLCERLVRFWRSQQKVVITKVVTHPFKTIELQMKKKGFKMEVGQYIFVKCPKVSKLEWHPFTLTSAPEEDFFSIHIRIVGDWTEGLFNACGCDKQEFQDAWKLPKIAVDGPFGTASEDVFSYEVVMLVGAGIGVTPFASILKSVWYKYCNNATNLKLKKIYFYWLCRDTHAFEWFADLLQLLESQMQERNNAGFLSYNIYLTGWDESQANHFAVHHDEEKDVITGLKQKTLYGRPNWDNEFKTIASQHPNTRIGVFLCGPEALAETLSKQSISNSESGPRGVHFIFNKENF
Sequence of Torsin-1A (Homo sapiens) (O14656 whole entry, looked up): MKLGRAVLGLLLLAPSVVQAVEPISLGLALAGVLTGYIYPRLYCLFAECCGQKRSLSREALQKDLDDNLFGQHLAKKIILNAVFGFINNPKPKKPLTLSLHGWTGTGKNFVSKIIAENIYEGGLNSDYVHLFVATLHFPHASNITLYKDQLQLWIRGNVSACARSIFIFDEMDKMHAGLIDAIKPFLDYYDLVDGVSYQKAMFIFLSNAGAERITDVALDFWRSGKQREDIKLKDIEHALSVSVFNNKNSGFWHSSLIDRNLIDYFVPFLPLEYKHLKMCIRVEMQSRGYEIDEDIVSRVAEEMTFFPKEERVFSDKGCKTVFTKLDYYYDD

Row | Structure (SMILES) | composite z-score [1] | z-score [2] | z-score [3] | z-score [4] | z-score [5] | composite z-score [6] | composite z-score [7] | composite z-score (Torsin-1A (Homo sapiens) [8]) | composite z-score (Torsin-1A (Homo sapiens) [9]) | composite z-score [10] | z-score [11] | composite z-score [12] | z-score [13] | z-score [14] | z-score [15] | z-score [16] | z-score [17] | z-score [18] | z-score [19] | z-score [20]
1 | C=CCN(CCCCC)C(=O)C(c1cccs1)N(C(=O)/C=C\C(=O)O)c1ccc(CCO)cc1 (stereo not given) | -0.909 and -0.947 | 0.162 (inactive) and 0.193 (inactive) | 0.0224 (inactive) and -0.188 (inactive) | 0.459 (inactive) and 0.597 (inactive) | -0.343 (inactive) and -0.244 (inactive) | -1.72 and -1.16 | -0.331 and -0.0021 | -2.38 and -1.69 | -1.96 and -1.51 | -0.975 and -0.587 | 0.539 (inactive) and 0.137 (inactive) | -0.147 and -0.15 | 0.0722 (inactive) and -0.629 (inactive) | 0.181 (inactive) and -0.255 (inactive) | -0.533 (inactive) and -0.741 (inactive) | 0.0113 (inactive) and 0.0094 (inactive) | 0.0901 and -0.111 | 0.259 (inactive) and -0.0131 (inactive) | -0.6 (inactive) and -0.665 (inactive) | 0.614 and 0.19
2 | C=CCN1C(=O)[C@]2(O[C@H](CCn3cc(CCO)nn3)[C@@H]([Si](C)(C)c3ccc(OC)cc3)[C@@H]2C)c2cc(N3C(=O)c4cccc5cccc3c45)ccc21 | 0.684 and 0.279 | -8.04 (active) and -7.97 (inactive) | -0.475 (inactive) and -0.111 (inactive) | 29.7 (active) and 37.9 (active) | -4.15 (inactive) and -3.89 (inactive) | 0.377 and 0.732 | -0.0719 and -0.0986 | 0.317 and 0.0769 | 0.398 and 0.254 | 1.21 and 1.38 | 0.833 (inactive) and -0.342 (inactive) | -0.0536 and 0.188 | 24.1 (active) | 9.07 (active) and 8.54 (active) | -0.152 (inactive) and -1.17 (inactive) | 2.04 (inactive) and 1.7 (inactive) | 1.04 and 0.347 | 0.823 (inactive) and 1.03 (inactive) | 0.265 (inactive) and 0.624 (inactive) | -0.371 and -0.152
3 | C=CCN(C(=O)C1N(c2c(Cl)cccc2CO)C(=O)C2C(C(=O)O)C3C=CC21O3)C(C)(C)C (stereo not given) | -0.948 and -0.619 | -0.488 (inactive) and 0.0489 (inactive) | -0.774 (inactive) and -0.443 (inactive) | -1.44 (inactive) and 0.329 (inactive) | -0.219 (inactive) and -0.51 (inactive) | 0.163 and -1.11 | -0.702 and -0.213 | -2.54 and -1.22 | -1.62 and -1.73 | -1.17 and -0.681 | 1.66 (inactive) and 1.99 (inactive) | -0.945 and -0.0547 | 1.77 (inactive) and -0.973 (inactive) | 0.821 (inactive) and -1.1 (inactive) | 1.03 (inactive) and -0.229 (inactive) | 0.604 (inactive) and -1.54 (inactive) | 0.442 and 1.04 | 0.961 (inactive) and 0.116 (inactive) | -0.288 (inactive) and -0.645 (inactive) | 0.788 and -0.335
4 | C=CCN(C(=O)C(c1cccs1)N(CCOCCO)C(=O)/C=C\C(=O)O)C(C)(C)C (stereo not given) | -0.775 and -0.776 | -0.199 (inactive) and -0.0585 (inactive) | -1.2 (inactive) and -0.384 (inactive) | 1.42 (inactive) and 0.191 (inactive) | 0.005 (inactive) and -0.599 (inactive) | -1.89 and -1.22 | -0.251 and -0.176 | -1.26 and -0.984 | -1.79 and -2.02 | -1.27 and -0.703 | 1.56 (inactive) and 0.971 (inactive) | -0.371 and -0.355 | -1.2 (inactive) and -1.15 (inactive) | -0.172 (inactive) and -0.307 (inactive) | 0.0342 (inactive) and -0.837 (inactive) | 0.011 (inactive) and -0.113 (inactive) | 0.234 and 0.15 | -0.302 (inactive) and -0.0837 (inactive) | -0.904 (inactive) and -0.857 (inactive) | 0.0514 and 0.0449
5 | CCN1C(=O)[C@H]2[C@H]3[C@H](O)[C@H](O)CC(=NOC)[C@@H]3CC[C@H]2C1=O | -0.254 | 0.359 (inactive) | -1.16 (inactive) | -1.12 (inactive) | -0.154 (inactive) | -0.125 | -0.0762 | -0.477 | -0.115 | -0.13 | -0.589 (inactive) | -0.0654 | 0.637 (inactive) | 0.628 (inactive) | 0.47 (inactive) | 0.269 (inactive) | 0.815 | -0.0884 (inactive) | 0.545 (inactive) | -0.274
6 | CC(=O)OC[C@H]1O[C@H](C#CC(C)(C)C)C=C[C@@H]1OC(C)=O | -0.0516 | 0.13 (inactive) | 0.992 (inactive) | -0.162 (inactive) | 1.35 (inactive) | 1.58 | -0.0331 | 0.835 | -0.392 | 0.953 | 0.192 (inactive) | -0.0969 | -0.184 (inactive) | 0.0987 (inactive) | -0.537 (inactive) | -0.0954 (inactive) | -0.675 | 1.5 (inactive) | 0.847 (inactive) | 0.943

— PubChem BioAssay
